Measurements: the supplement of paper PMC5641865, “A screen for kinase inhibitors identifies antimicrobial imidazopyridine aminofurazans as specific inhibitors of the Listeria monocytogenes PASTA kinase PrkA” (The Journal of Biological Chemistry, 2017)
Where a name gives a salt, the structure may show the parent alone. ± gives the standard deviation of the averaged measurements.
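Also: End-point A600 read in BHI broth at 37 °C with 2% DMSO, inhibition computed as (1 − OD with compound plus ceftriaxone ÷ OD with ceftriaxone only) × 100.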

What follows are molecules tested on Listeria monocytogenes 10403S (assay: growth inhibition relative to ceftriaxone-alone control; higher = stronger potentiation of ceftriaxone growth inhibition). Details: 10 µM; ceftriaxone 1 ug/ml; 12 h.
`Cc1cccc(-c2n[nH]cc2-c2ccc3ncccc3n2)n1` showed a growth inhibition of -9.12 ± 7.3%.
`CN1CCN(C(=O)c2ccc(NC(=O)Nc3ccc(N(C)c4ccnc(Nc5ccc(CS(C)(=O)=O)cc5)n4)cc3)cc2)CC1` was tested, and the growth inhibition was -5.87 ± 3.3%.
With `CC1=C(C(=O)Nc2ccc3[nH]ncc3c2)C(c2ccc3ccccc3c2)CC(=O)N1` (stereo not drawn) the growth inhibition was 11.5 ± 2.3%.
`CCn1nnc2c(N3CCOCC3)nc(-c3ccc(NC(=O)Nc4ccc(C(=O)N5CCN(C)CC5)cc4)cc3)nc21` was tested, and the growth inhibition was 20.2 ± 19%.
With `CCOc1cc2ncc(C#N)c(Nc3ccc(OCc4ccccn4)c(Cl)c3)c2cc1NC(=O)/C=C/CN(C)C` [Neratinib (HKI-272)] the growth inhibition was 12.3 ± 9.7%.
For `Cc1ccc([N+](=O)[O-])cc1S(=O)(=O)N(C)/N=C/c1cnc2ccc(Br)cn12`, the growth inhibition was 2.5 ± 4.3%.
`C#Cc1cccc(Nc2ncnc3cc(OCCOC)c(OCCOC)cc23)c1` [Erlotinib HCl] gave a growth inhibition of 18.6 ± 18%.
For `COC(=O)Nc1nc2ccc(Sc3ccc(NC(=O)Nc4cc(C(F)(F)F)ccc4F)cc3)cc2[nH]1`, the growth inhibition was -12.7 ± 13%.
For `[O-][S+]1CCN(Cc2ccc(-c3ccc4ncnc(Nc5ccc(OCc6ccccc6)c(F)c5)c4c3)o2)CC1`, the growth inhibition was 2.23 ± 7.9%.
`Nc1ccc(-c2ccc3ncc4ccc(=O)n(-c5cccc(C(F)(F)F)c5)c4c3c2)cn1` [Torin 2] showed a growth inhibition of -20 ± 12%.
Work on `Fc1ccc(-c2cc(-c3c[nH]nc3-c3ccccn3)ccn2)cc1` yielded a growth inhibition of -6.8 ± 13%.
Molecule `C=CC(=O)Nc1cccc(Oc2nc(Nc3ccc(N4CCN(C)CC4)cc3)ncc2Cl)c1` has a growth inhibition of 13.3 ± 3.3%.
In the case of `NS(=O)(=O)c1ccc(N/C=C2\C(=O)Nc3ccc4ncsc4c32)cc1`, the growth inhibition is reported as -2.62 ± 4.2%.
With `CCN1CCN(c2ccc(Nc3cc(N(C)C(=O)Nc4c(Cl)c(OC)cc(OC)c4Cl)ncn3)cc2)CC1` the growth inhibition was 12.2 ± 5.4%.
Work on `OCCn1cc(-c2cnc3nnn(Cc4ccc5ncccc5c4)c3n2)cn1` yielded a growth inhibition of 22.9 ± 24%.
Work on `COc1cc(Nc2ncc(-c3ccccc3)o2)cc(OC)c1` yielded a growth inhibition of 17 ± 3.9%.
`Nc1nonc1-c1nc2cnccc2n1C1CCCCC1` showed a growth inhibition of 12.4 ± 3.9%.
`NS(=O)(=O)c1ccc(N/N=C2\C(=O)Nc3ccc4ncccc4c32)cc1` was tested, and the growth inhibition was -6.48 ± 3.8%.
`COc1c(C(N)=O)cc(-c2ccc(Cl)cc2)cc1-c1ccc(S(N)(=O)=O)cc1` was tested, and the growth inhibition was 1.37 ± 1.2%.
For `O=C1NC(=O)C(=Cc2ccc(-c3ccc(F)cc3)o2)S1` (stereo in doubt), the growth inhibition was 31.8 ± 28%.
For `NC(=O)c1sc(-n2cnc3ccc(C(F)(F)F)cc32)cc1OCc1ccccc1Br`, the growth inhibition was -2.79 ± 1.9%.
`CCN(CC)CCNC(=O)c1c(C)[nH]c(/C=C2\C(=O)Nc3ccc(F)cc32)c1C` [Sunitinib Malate (Sutent)] gave a growth inhibition of 73.6 ± 12%.
`COc1cc2ncn(-c3cc(OCc4ccccc4S(C)(=O)=O)c(C#N)s3)c2cc1OC` was tested, and the growth inhibition was 12.7 ± 3%.
`COc1cc2ncn(-c3cc(OCc4ccccc4Cl)c(C(N)=O)s3)c2cc1OC` gave a growth inhibition of -6.56 ± 0.46%.
With `COc1ccc(-c2oc3ncnc(N)c3c2-c2ccc(NC(=O)Nc3cc(C(F)(F)F)ccc3F)cc2)cc1` the growth inhibition was -3.49 ± 7.6%.
`Nc1nc(N)c2nc(-c3cccc(O)c3)c(-c3cccc(O)c3)nc2n1` showed a growth inhibition of 63 ± 19%.
`NCc1ccc(-c2nc(-c3ccc(Cl)c(O)c3)c(-c3ccncc3)[nH]2)cc1` gave a growth inhibition of -9.88 ± 15%.
With `CN(c1ccc(NC(=O)Nc2ccc(OC(F)(F)F)cc2)cc1)c1ccnc(Nc2cccc(S(N)(=O)=O)c2)n1` the growth inhibition was -3.28 ± 2%.
`O=C1NC(=O)/C(=C/c2ccc3nccc(-c4ccncc4)c3c2)S1` showed a growth inhibition of 19.4 ± 3.5%.
`COc1cc2c(Nc3ccc(NC(=O)c4ccccc4)cc3)ncnc2cc1OCCCN1CCOCC1` gave a growth inhibition of 24.9 ± 20%.
In the case of `COc1cc(/C=N/Nc2ncnc3c2cnn3C(C)C)ccc1O`, the growth inhibition is reported as -1.18 ± 2.2%.
`CC1=C(C(=O)Nc2ccc3[nH]ncc3c2)C(c2ccc(Cl)c(Cl)c2)CC(=O)N1` (stereo not drawn) showed a growth inhibition of -13 ± 9.9%.
With `COc1cc2c(N3CCN(C(=O)Nc4ccc(OC(C)C)cc4)CC3)ncnc2cc1OCCCN1CCCCC1` [Tandutinib (MLN518)] the growth inhibition was 32.3 ± 18%.
`COc1cc2c(cc1Nc1nc(Nc3ccsc3C(N)=O)c3cc[nH]c3n1)N(C(=O)CN(C)C)CCC2` was tested, and the growth inhibition was -0.422 ± 3.1%.
Work on `Nc1ncc(-c2cccc(S(N)(=O)=O)c2)c2scc(-c3ccc(F)c(Cl)c3)c12` yielded a growth inhibition of -7.14 ± 12%.
`CCCS(=O)(=O)Nc1ccc(F)c(C(=O)c2c[nH]c3ncc(-c4ccc(Cl)cc4)cc23)c1F` [Vemurafenib (PLX4032)] gave a growth inhibition of -29.7 ± 26%.
With `C[C@]1(O)C[C@@H](c2nc(-c3ccc4ccc(-c5ccccc5)nc4c3)c3c(N)nccn32)C1` [Linsitinib (OSI-906)] the growth inhibition was 56.8 ± 25%.
`CCN1CCC(CC(=O)Nc2n[nH]c3nc(-c4cccs4)c(Br)cc23)CC1` was tested, and the growth inhibition was 7.98 ± 1.7%.
